Assay results published in PubChem BioAssay (NCATS).
Several values for one entry are separate records, joined by “and”; a condition that tells them apart may be missing. Identical values can stand only once. Results filed as inconclusive are left out. Activity calls are given as the source filed them. Unless noted, the call rests on the fitted dose curve; in most records, active means well fitted curve in the direction sought with a large enough effect; inconclusive means small, poorly fitted or top-dose-only effect, or another doubt; inactive means no such curve, though single readings can be large; an effect the other way counts as inactive or inconclusive.

How the values were obtained:
[1] = target: Cytochrome P450 3A4 (Homo sapiens) (UniProt P08684); test: qHTS Assay for Inhibitors and Substrates of Cytochrome P450 3A4 (AID 884); further: nearly all actives have a fitted effect of over 50% in size; further: potency means the concentration at half of the fitted maximal effect
Cytochrome P450 3A4 (Homo sapiens), sequence (P08684 whole entry, looked up): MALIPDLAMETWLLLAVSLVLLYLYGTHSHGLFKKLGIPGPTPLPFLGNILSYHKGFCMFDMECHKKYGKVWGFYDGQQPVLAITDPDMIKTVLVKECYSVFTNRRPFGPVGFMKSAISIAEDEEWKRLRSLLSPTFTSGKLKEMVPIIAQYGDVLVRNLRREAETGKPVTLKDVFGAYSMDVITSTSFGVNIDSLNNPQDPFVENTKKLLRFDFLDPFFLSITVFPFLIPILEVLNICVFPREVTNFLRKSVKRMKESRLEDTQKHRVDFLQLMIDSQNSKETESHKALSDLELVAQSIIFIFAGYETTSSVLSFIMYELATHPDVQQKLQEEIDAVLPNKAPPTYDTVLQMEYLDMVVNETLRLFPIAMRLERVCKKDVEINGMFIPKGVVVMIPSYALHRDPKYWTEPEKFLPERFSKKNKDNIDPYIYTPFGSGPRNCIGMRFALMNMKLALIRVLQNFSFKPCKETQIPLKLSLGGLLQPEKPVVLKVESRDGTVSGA
Summary of the method: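 20 nM human CYP3A4 with 25 uM Luciferin-PPXE (at KM) in 200 mM KPO4, preincubated 10 min with compound; NADPH regeneration started a 60 min RT reaction. Luciferin detected by luminescence, normalized to 57 uM ketoconazole as full inhibition.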

[2] = MultiTox-Fluor Cytotoxicity Assay - LYMP1-001 - Live Cells (AID 947);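 further: 0% = DMSO only and full inhibition = tetraoctylammonium bromide control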
[3] = MultiTox-Fluor Cytotoxicity Assay - LYMP1-002 - Dead Cells (AID 960);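 further: 0% = DMSO and 100% = tetraoctylammonium bromide; nearly all actives have a fitted effect of over 60% in size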
Summary of the method: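 Human lymphoblastoid cells (LYMP1-002), 2500/well in complete medium, were exposed to compounds for 16 hr at 37 C. Dead-cell protease activity was read as bis-AAF-R110 fluorescence (Ex/Em 485/520), normalized to DMSO and 15 uM tetraoctylammonium bromide; AC50 from Hill fits.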

[4] = Cell Viability - LYMP2-009 (AID 968);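 further: series mostly up to about 92 µM; cells exposed to compound for 24 h at 37 °C; 0% = DMSO alone and the full-kill end = tetraoctylammonium bromide at 92 µM; nearly all actives have a fitted effect of over 55% in size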
[5] = Cell Viability - LYMP2-015 (AID 971);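 further: cells exposed to compound for 24 h; 0% = DMSO only and full effect = 92 µM tetraoctylammonium bromide; nearly all actives have a fitted effect of over 55% in size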
Summary of the method: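 Human lymphoblastoid cells (2500/well) in complete medium were preincubated 5 hr at 37 C, then compound-treated 24 hr at 37 C. Intracellular ATP was read by CellTiter-Glo luminescence after 30 min at room temperature; AC50 came from Hill-equation concentration-response fits.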

[6] = target: Estrogen receptor (Homo sapiens) (UniProt P03372); test: qHTS assay for small molecule antagonists of estrogen receptor alpha signaling (AID 588513; active means well fitted curve in the direction sought with a large enough effect in the signal ratio, with a control signal flat, not every such curve was filed as active; the % refers to the signal ratio; further: on the % scale 0 is the no-effect control and ±100 the full control effect)
Estrogen receptor (Homo sapiens), sequence (P03372 whole entry, looked up): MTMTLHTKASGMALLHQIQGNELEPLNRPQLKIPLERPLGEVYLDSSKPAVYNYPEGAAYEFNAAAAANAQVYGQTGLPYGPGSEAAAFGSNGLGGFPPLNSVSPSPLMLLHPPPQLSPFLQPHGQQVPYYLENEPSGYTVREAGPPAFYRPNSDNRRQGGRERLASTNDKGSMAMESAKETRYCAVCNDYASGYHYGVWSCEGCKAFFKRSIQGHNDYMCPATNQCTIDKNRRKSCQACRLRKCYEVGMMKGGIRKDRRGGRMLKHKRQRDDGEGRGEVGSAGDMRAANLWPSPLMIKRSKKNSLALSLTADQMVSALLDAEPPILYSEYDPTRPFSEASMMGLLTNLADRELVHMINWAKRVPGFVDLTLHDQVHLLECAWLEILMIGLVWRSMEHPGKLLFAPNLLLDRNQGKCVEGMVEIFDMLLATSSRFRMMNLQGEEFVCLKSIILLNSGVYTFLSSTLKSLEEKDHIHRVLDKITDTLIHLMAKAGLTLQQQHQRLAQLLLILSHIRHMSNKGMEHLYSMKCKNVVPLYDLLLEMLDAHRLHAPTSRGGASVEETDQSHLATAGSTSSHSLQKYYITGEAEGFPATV
Summary of the method: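 Antagonist mode: inhibition of 0.5 nM 17-beta-estradiol-driven beta-lactamase reporter in HEK 293 ER-alpha-UAS-bla cells, 18 h at 37C, CCF4 readout after 2 h at RT. Normalised to estradiol and DMSO; titration fitted to Hill.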

[7] = qHTS assay for small molecule agonists of retinoid X receptor alpha signaling (AID 588544; calls by dose curve;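 on activation: 0% = DMSO basal wells and 100% = reference agonist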); conditions: HEK293T RXRa-UAS-bla, beta-lactamase reporter, 18 h; 530 nm emission
[8] = target: Retinoic acid receptor RXR-alpha (Homo sapiens) (UniProt P19793); test: as above
Retinoic acid receptor RXR-alpha (Homo sapiens), sequence (P19793 whole entry, looked up): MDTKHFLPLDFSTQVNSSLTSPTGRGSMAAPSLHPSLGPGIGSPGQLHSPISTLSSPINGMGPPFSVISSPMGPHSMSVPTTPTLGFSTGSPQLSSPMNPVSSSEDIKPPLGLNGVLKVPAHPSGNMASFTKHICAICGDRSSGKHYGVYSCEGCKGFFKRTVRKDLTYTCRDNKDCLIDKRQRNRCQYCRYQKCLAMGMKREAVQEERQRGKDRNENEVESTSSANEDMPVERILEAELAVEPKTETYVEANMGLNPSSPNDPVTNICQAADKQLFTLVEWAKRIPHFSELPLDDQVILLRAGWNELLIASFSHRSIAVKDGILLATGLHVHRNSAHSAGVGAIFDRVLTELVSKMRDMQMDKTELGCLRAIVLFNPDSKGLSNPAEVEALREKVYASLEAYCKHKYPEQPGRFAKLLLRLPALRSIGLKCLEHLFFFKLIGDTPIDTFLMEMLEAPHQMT

[9] = target: Thyroid hormone receptor beta (Homo sapiens) (UniProt P10828); test: qHTS assay for small molecule antagonists of thyroid hormone receptor beta signaling (AID 588547; active means well fitted inhibition curve with a large enough effect in the signal ratio, with a control signal flat, not every such curve was filed as active; the % refers to the signal ratio;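 further: cells stimulated with 0.4 nM T3 agonist during compound exposure; series mostly up to about 77 µM; on the % scale 0 is the no-effect control and ±100 the full control effect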); conditions: TR-UAS-bla HEK293, beta-lactamase ratio, antagonist mode, 18 h
Thyroid hormone receptor beta (Homo sapiens), sequence (P10828 whole entry, looked up): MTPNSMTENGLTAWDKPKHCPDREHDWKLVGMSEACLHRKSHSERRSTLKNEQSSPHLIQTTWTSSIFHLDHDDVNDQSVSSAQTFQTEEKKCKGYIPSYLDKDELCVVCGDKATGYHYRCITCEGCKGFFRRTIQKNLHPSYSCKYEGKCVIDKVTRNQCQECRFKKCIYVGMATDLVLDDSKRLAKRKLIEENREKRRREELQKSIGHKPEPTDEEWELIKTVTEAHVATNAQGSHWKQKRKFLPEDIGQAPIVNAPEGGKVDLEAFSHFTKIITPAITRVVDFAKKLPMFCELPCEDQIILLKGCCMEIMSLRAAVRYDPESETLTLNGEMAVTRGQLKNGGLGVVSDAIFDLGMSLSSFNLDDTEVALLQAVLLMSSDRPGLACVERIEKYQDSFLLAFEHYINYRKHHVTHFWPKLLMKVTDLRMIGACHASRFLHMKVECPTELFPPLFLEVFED
Summary of the method: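 Inhibition of T3-driven (0.4nM final) beta-lactamase reporter activity was measured over 0.59 nM to 92 uM compound after 18 h at 37 C. The cells were GripTite HEK293 TR-UAS-bla in charcoal/dextran-stripped serum, with CCF4 ratio read-out and IC50 from Hill fits.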

[10] = qHTS assay for small molecule activators of the p53 signaling pathway (AID 651743; active means well fitted activation curve with a large enough effect in the signal ratio, not every such curve was filed as active; the % refers to the signal ratio; further: series mostly up to about 92 µM; % of control where 0% means no effect); conditions: HCT-116 p53RE-bla, beta-lactamase FRET ratio, 16 h; activation: stronger effect = higher value
Summary of the method: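 Screen for p53 pathway agonists uses stably transfected p53RE-bla HCT-116 cells, 4,000 per well, treated 16 h at 37 C with compounds in DMSO.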

[11] = qHTS assay for small molecule disruptors of the mitochondrial membrane potential - 1 hr assay (AID 651754; calls by dose curve; further: nearly all actives have a fitted effect of over 35% in size; further: potency means the concentration at half of the fitted maximal effect)
Summary of the method: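 HepG2 cells, attached overnight at 37C, were exposed to compound or DMSO vehicle for 1 hr at 37C, 5% CO2, then stained with Mito-MPS dye for 30 min. Red aggregate versus green monomer fluorescence reports membrane potential.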

[12] = qHTS assay for small molecule disruptors of the mitochondrial membrane potential - 5 hr assay (AID 651755; calls by dose curve; further: nearly all actives have a fitted effect of over 40% in size; further: potency means the concentration at half of the fitted maximal effect)
Summary of the method: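 HepG2, 2,000 cells/well, overnight attach; cpd or DMSO 5 hr, 37C/5% CO2; Mito-MPS 30 min 37C; fluor 490/535 + 540/590 nm.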

[13] = qHTS assay for environmental chemicals that activate the Aryl hydrocarbon Receptor (AhR) signaling pathway (AID 651777); conditions: 1A2-DRE human hepatoma cells, luciferase, 24 h; activation: stronger effect = higher value; further: nearly all actives have a fitted effect of over 15% in size; further: potency means the concentration at half of the fitted maximal effect; on activation: % of control where 0% means no effect
Summary of the method: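 Luminescence read-out: One-Glo added for 30 min at RT after 24 hr compound treatment (37 C, 5% CO2) of human hepatoma cells expressing a DRE/CYP1A2 promoter–luciferase reporter; increased signal indicates AhR activation.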

[14] = qHTS assay for small molecule antagonists of the retinoid-related orphan receptor gamma (ROR-gamma) signaling pathway - cell viability counter screen (AID 720652; active means well fitted curve in the direction sought with a large enough effect in the repeat runs; an effect the other way counts as inactive or inconclusive;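 further: compound exposure lasted 16 hr before ATP read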; further: potency means the concentration at half of the fitted maximal effect)
Summary of the method: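 Counter screen in CHO cells carrying TET-inducible ROR-gamma and an ROR response element-luciferase reporter; cells plated 5 hr, compound pinned, doxycycline added, then 16 hr at 37 C. Viability read as intracellular ATP by CellTiter-Glo luminescence.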

[15] = target: Nuclear receptor subfamily 1 group I member 2 (Rattus norvegicus) (UniProt Q9R1A7); test: qHTS assay for small molecule activators of the rat pregnane X receptor (rPXR) signaling pathway (AID 651751; call rule not given here; further: 0% is about no effect); conditions: rPXR reporter cells, luciferase (One-Glo), 24 h
Nuclear receptor subfamily 1 group I member 2 (Rattus norvegicus), sequence (Q9R1A7 whole entry, looked up): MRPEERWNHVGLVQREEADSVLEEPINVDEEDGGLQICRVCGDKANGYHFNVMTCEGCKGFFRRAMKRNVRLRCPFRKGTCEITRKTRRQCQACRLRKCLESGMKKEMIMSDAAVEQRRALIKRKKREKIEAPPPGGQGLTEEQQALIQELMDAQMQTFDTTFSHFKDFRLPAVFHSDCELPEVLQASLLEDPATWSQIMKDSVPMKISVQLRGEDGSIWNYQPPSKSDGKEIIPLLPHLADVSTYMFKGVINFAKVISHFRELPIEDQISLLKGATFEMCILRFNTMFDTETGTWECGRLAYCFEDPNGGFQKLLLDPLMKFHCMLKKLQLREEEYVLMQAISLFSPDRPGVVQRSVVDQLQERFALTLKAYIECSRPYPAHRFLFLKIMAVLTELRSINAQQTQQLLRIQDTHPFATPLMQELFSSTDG

[16] = qHTS assay for small molecule activators of the human pregnane X receptor (PXR) signaling pathway (AID 720659; call rule not given here; further: 0% is about no effect)
[17] = target: Peroxisome proliferator-activated receptor gamma (Homo sapiens) (UniProt P37231); test: qHTS assay for small molecule agonists of peroxisome proliferator-activated receptor gamma signaling (AID 588536; active means well fitted curve in the direction sought with a large enough effect in the signal ratio, with a control signal flat, not every such curve was filed as active; the % refers to the signal ratio;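 further: 0% = DMSO basal wells and 100% = rosiglitazone at 2 µM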)
Peroxisome proliferator-activated receptor gamma (Homo sapiens), sequence (P37231 whole entry, looked up): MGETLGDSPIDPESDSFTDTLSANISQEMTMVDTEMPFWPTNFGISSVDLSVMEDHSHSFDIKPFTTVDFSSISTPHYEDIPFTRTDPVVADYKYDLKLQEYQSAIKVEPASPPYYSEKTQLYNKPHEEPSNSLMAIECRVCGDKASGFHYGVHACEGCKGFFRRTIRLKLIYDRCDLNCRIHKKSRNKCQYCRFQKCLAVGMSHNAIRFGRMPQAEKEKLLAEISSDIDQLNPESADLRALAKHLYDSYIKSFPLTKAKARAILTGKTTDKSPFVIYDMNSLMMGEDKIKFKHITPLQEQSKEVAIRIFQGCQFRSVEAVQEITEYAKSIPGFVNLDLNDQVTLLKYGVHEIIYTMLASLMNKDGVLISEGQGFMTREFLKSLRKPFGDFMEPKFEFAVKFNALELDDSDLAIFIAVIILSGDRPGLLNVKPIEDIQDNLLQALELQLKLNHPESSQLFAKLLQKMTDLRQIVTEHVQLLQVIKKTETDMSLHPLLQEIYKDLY
Summary of the method: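 GeneBLAzer PPAR-gamma-UAS-bla HEK293 cells in 1% charcoal/dextran-treated FBS medium were treated 16 h at 37 C with compounds. Beta-lactamase activity was read by CCF4 ratio (460/530 nm). Response was normalized to 2 uM rosiglitazone (100%) and DMSO, then Hill-fitted for EC50 and efficacy.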

[18] = target: Vitamin D3 receptor (Homo sapiens) (UniProt P11473); test: qHTS assay for small molecule agonists of vitamin D receptor signaling (AID 588543; calls by dose curve;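 further: 0% = DMSO basal and 100% = reference agonist control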)
Vitamin D3 receptor (Homo sapiens), sequence (P11473 whole entry, looked up): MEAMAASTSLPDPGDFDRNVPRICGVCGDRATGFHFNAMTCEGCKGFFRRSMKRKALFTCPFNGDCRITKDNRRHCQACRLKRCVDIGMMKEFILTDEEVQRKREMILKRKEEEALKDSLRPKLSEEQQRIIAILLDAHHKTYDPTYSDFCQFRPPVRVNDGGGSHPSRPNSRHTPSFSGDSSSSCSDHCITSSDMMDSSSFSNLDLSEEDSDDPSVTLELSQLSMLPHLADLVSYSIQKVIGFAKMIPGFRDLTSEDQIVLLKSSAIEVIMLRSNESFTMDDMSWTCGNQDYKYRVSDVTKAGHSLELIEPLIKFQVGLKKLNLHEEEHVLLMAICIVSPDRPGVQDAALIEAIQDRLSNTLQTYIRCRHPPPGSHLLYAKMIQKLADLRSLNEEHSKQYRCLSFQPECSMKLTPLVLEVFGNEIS
Summary of the method: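 Agonist-mode beta-lactamase reporter: HEK293T VDR-UAS-bla cells in charcoal-stripped 2% FBS, compound series 16 h 37 C, CCF4 2 h RT. EC50 from Hill fit, scaled against DMSO and 50 nM calcitriol control.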

[19] = target: Tumor necrosis factor (Homo sapiens) (UniProt P01375); test: qHTS assay to identify small molecules that stimulate Tumor Necrosis Factor-alpha (TNF-alpha) secretion (AID 651757; active means well fitted curve in the direction sought with a large enough effect in the signal ratio; the % refers to the signal ratio; further: 0% is about no effect)
Tumor necrosis factor (Homo sapiens), sequence (P01375 whole entry, looked up): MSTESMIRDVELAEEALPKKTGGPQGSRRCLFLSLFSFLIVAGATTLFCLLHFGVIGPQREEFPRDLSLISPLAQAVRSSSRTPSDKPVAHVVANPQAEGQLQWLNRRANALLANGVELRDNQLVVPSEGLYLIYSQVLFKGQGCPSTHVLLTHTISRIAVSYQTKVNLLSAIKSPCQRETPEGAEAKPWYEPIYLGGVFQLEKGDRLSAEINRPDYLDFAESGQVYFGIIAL
Summary of the method: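 THP-1 cells were exposed to compounds for 17 hrs at 37 C, after which secreted TNF-alpha was measured by homogeneous HTRF (TR-FRET) using cryptate- and XL665-labeled anti-TNF-alpha antibodies, read after 3 hr at room temperature.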

[20] = qHTS assay for small molecule agonists of the antioxidant response element (ARE) signaling pathway measured by Nrf2-dependant transcriptional activity (AID 720636; active means well fitted curve in the direction sought with a large enough effect in the repeat runs; an effect the other way counts as inactive or inconclusive; further: potency means the concentration at half of the fitted maximal effect;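 on activation: HepG2 cells with an ARE-driven luciferase reporter; % of control where 0% means no effect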)
Summary of the method: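 HepG2 ARE-luc reporter line, 1% dialyzed FBS; 6 hr attachment at 37 C, compound pinned in, 16 hr at 37 C/5% CO2; ONE-Glo, 30 min RT, luminescence read.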

c1ccc2c(c1)c1cccc3ccc4cccc2c4c31
-17% and -12.4%: max response [7]
inactive: Potency [1] | Potency [2] | Potency [3] | Potency [4] | Potency [5] | Potency [6] | outcome [8] | activity change % (negative = inhibition) [9] 6.13% and -3.87% | activation [10] 8.13% and 3.99% | Potency [11] | Potency [12] | activation [13] 0.979% and 4.09% | Potency [14] | max response [15] 4.91% and -2.4% | outcome [16]

Cc1ccc(N)c([N+](=O)[O-])c1
-17.4% and -9.33%: max response [7]
inactive: Potency [1] | Potency [3] | Potency [4] | Potency [5] | Potency [6] | outcome [17] | outcome [18] | outcome [8] | activity change % (negative = inhibition) [9] -3.23% | Potency [11] | Potency [12] | outcome [19] | activation [13] 2.83% and 1.74% | Potency [20] | Potency [14] | max response [15] -2.15% and -2.21%

C=Cc1ccccc1Cl
-6.66%: max response [7]
inactive: Potency [1] | Potency [2] | Potency [3] | Potency [4] | Potency [5] | Potency [6] | outcome [17] | outcome [18] | outcome [8] | activity change % (negative = inhibition) [9] 9.88% | activation [10] -0.152% | Potency [11] | Potency [12] | outcome [19] | activation [13] -0.0962% | Potency [20] | Potency [14] | max response [15] 1.05% | outcome [16]

O=C1c2ccccc2C(=O)C1c1ccc2ccccc2n1
active: Potency [1] 2.51 µM | Potency [11] 0.944 µM | Potency [12] 1.68 µM | Potency [13] 39.8 µM and 7.08 µM | Potency [20] 1.54 µM and 1.33 µM | Potency [14] 33.5 µM
inactive: Potency [2] | Potency [3] | Potency [6] | outcome [17] | outcome [18] | outcome [8] | activity change % (negative = inhibition) [9] -15.6% | activation [10] 5.56% and 14%
16.7%: max response [7]

Clc1cc(Cl)c(Cl)cc1Cl
inactive: Potency [1] | Potency [2] | Potency [3] | Potency [4] | Potency [5] | Potency [6] | outcome [17] | outcome [8] | activity change % (negative = inhibition) [9] 5.68% and 7.52% | activation [10] -2.65% and -1.28% | Potency [11] | Potency [12] | outcome [19] | activation [13] -0.0961% and 4.29% | Potency [20] | Potency [14] | max response [15] 1.48% and 5.88% | outcome [16]
4.21% and -11.5%: max response [7]
